Measurements: PubChem BioAssay AID1159580 (chemical genetic matrix, 2015)
Several values for one entry are separate records, joined by “and”; a condition that tells them apart may be missing. Equal entries are not always repeated. Out of some 5,500 compounds screened, about 2,000 (36%) were called active. Not shown: some 18% with an inconclusive outcome. No stated cut-off is given here; in the data, active means normalized growth mostly below about 0.91 (no sharp cut-off); inconclusive means no clear call, values can overlap the other calls; inactive means mostly above about 0.92. This is one part of the list.

Test: chemical genetic growth profiling, strain panel (AID 1159580);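 further: tested at 20 µM; growth read once vehicle control cultures reached saturation at 30 °C; 1 = growth at the plate median or of vehicle wells; lower values mean less growth of the strain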
Conditions: S. cerevisiae deletion strains, growth OD

Measured: normalized growth

NC(=O)CN1CCCC1=O
inactive: locus YAL013W, strain DEP1, hits give low values 1.01 and 1 | locus YAL021C, strain ccr4, hits give low values 0.982 | locus YAL026C, strain drs2, hits give low values 0.988 | locus YAL030W, strain snc1, hits give low values 0.992 | locus YAL040C, strain CLN3, hits give low values 0.986 | locus YBL061C, strain skt5, hits give low values 0.985 | locus YBR009C, strain hhf1, hits give low values 1 | locus YBR021W, strain FUR4, hits give low values 1.02 | locus YBR023C, strain chs3, hits give low values 0.991 | locus YBR171W, strain sec66, hits give low values 0.982 | locus YBR229C, strain ROT2, hits give low values 1.01 | locus YBR231C, strain swc5, hits give low values 1 | locus YBR279W, strain paf1, hits give low values 0.99 | locus YCL011C, strain gbp2, hits give low values 0.999 | locus YCL016C, strain dcc1, hits give low values 0.986 | locus YCL029C, strain bik1, hits give low values 1.02 | locus YCL061C, strain MRC1 (second series), hits give low values 1 | locus YCL061C, strain MRC1, hits give low values 0.981 | locus YCL069W, strain vba3, hits give low values 0.996 | locus YCR088W, strain abp1, hits give low values 0.978 | locus YDL005C, strain med2, hits give low values 0.996 | locus YDL035C, strain GPR1, hits give low values 1.02 | locus YDL040C, strain nat1, hits give low values 0.993 | locus YDL074C, strain BRE1, hits give low values 0.985 | locus YDL101C, strain DUN1, hits give low values 0.999 | locus YDL134C, strain PPH21, hits give low values 1.02 | locus YDL185W, strain tfp1, hits give low values 1.01 | locus YDL192W, strain arf1, hits give low values 1.01 | locus YDR001C, strain nth1, hits give low values 0.993 | locus YDR069C, strain doa4, hits give low values 1 | locus YDR101C, strain arx1, hits give low values 0.991 | locus YDR137W, strain rgp1, hits give low values 0.98 | locus YDR159W, strain sac3, hits give low values 1.01 | locus YDR162C, strain NBP2, hits give low values 1.01 | locus YDR195W, strain ref2 0.976 | locus YDR297W, strain sur2, hits give low values 0.989 | locus YDR318W, strain mcm21, hits give low values 1.01 | locus YDR334W, strain swr1, hits give low values 0.979 | locus YDR335W, strain msn5, hits give low values 0.989 | locus YDR363W, strain ESC2, hits give low values 0.983 | locus YDR388W, hits give low values 1.01 | locus YDR392W, strain spt3, hits give low values 0.916 | locus YDR502C, strain sam2, hits give low values 1.01 | locus YEL003W, strain gim4, hits give low values 0.999 | locus YEL037C, strain rad23, hits give low values 0.986 | locus YEL061C, strain CIN8 (second series), hits give low values 0.984 | locus YEL061C, strain CIN8, hits give low values 1.01 | locus YER002W, strain NOP16, hits give low values 1 | locus YER015W, strain faa2, hits give low values 1.01 | locus YER016W, strain bim1, hits give low values 0.996 | locus YER110C, hits give low values 1.02 | locus YER111C, strain swi4, hits give low values 0.988 | locus YER155C, strain BEM2 (second series), hits give low values 0.975 | locus YER155C, strain BEM2, hits give low values 1.01 | locus YER167W, strain BCK2, hits give low values 1.01 | locus YFR010W, strain ubp6, hits give low values 0.972 | locus YGL078C, strain dbp3, hits give low values 1.02 | locus YGL086W, strain mad1, hits give low values 1 | locus YGL167C, strain pmr1, hits give low values 0.986 | locus YGL173C, strain kem1, hits give low values 0.998 | locus YGL227W, strain vid30, hits give low values 0.998 | locus YGL240W, strain doc1, hits give low values 0.993 | locus YGL248W, strain PDE1, hits give low values 0.994 | locus YGL253W, strain hxk2, hits give low values 1 | locus YGR078C, strain PAC10, hits give low values 0.991 | locus YGR135W, strain pre9, hits give low values 1.02 | locus YGR252W, strain gcn5, hits give low values 0.997 | locus YHR013C, strain ard1, hits give low values 0.963 | locus YHR027C, strain rpn1, hits give low values 0.988 | locus YHR030C, strain SLT2, hits give low values 1 and 0.994 | locus YHR079C, strain IRE1 (second series), hits give low values 1.01 | locus YHR079C, strain IRE1, hits give low values 0.995 | locus YHR094C, strain hxt1, hits give low values 1.01 | locus YHR129C, strain ARP1, hits give low values 1.01 | locus YHR142W, strain chs7, hits give low values 0.971 | locus YHR200W, strain rpn10, hits give low values 1.01 | locus YIL066C, strain RNR3, hits give low values 1.01 | locus YIL073C, strain SPO22, hits give low values 1.08 | locus YIL125W, strain kgd1, hits give low values 1.01 | locus YIR030C, strain dcg1, hits give low values 1.01 | locus YJL092W, strain hpr5, hits give low values 0.989 | locus YJL095W, strain BCK1 (second series), hits give low values 0.995 | locus YJL095W, strain BCK1, hits give low values 0.992 and 0.977 | locus YJL115W, strain asf1, hits give low values 0.985 | locus YJL129C, strain trk1, hits give low values 0.998 | locus YJL134W, strain LCB3, hits give low values 0.997 | locus YJL154C, strain vps35, hits give low values 0.987 | locus YJL164C, strain tpk1, hits give low values 0.998 | locus YJL166W, strain qcr8, hits give low values 0.968 | locus YJL168C, strain set2, hits give low values 1 | locus YJL187C, strain SWE1 (second series), hits give low values 1 | locus YJL187C, strain SWE1, hits give low values 0.982 | locus YJR043C, strain POL32, hits give low values 1.01 | locus YJR066W, strain TOR1, hits give low values 0.951 | locus YJR075W, strain HOC1, hits give low values 1 and 0.993
